The campaign covered roughly 320,000 compounds. About 2,100 (0.66%) were called active. Inconclusive results (about 53%) are left out. Calls follow the shape of the dose curve; as a rule, active = well fitted inhibition curve with a large enough effect in the signal ratio, with a control signal flat (not every such curve was filed as active); inconclusive = small, poorly fitted or top-dose-only effect, or effect the other way, or a change in a side signal; inactive = flat fitted curve, though single readings scatter; the % refers to the signal ratio. What follows is part of a selection rich in actives, with near analogues and random picks from the rest.
Potency is read from the fitted curve at half-maximal effect.

The nature of the assay: qHTS Assay for Lipid Storage Modulators in Drosophila S3 Cells.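 As to cell number change: cells counted by Cell Tracker Red CMTPX staining in the red channel.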 As to lipid storage change, negative = inhibition: % is scaled to controls: 0 for no effect and ±100 for the full control effect. Particulars: BODIPY lipid droplet fluorescence, 18-24 h, cells fed with added oleic acid; cell number change: measured here: cell count max response; series mostly up to 46.1 µM; lipid storage change, negative = inhibition: at the top concentration. The source says: NIH Molecular Libraries Probe Production Centers Network [MLPCN] NIH Chemical Genomics Center [NCGC] MLPCN Grant: 1 R03 MH085686-01 Assay Submitter (PI): Beller, Mathias; Max-Planck-Institut fur Biophysikalische Chemie NCGC Assay Overview: Storing lipids as a reservoir for energy or the anabolism of elementary metabolites is a common feature of probably all cells and is conserved from bacteria to humans. The universal cellular lipid storage organelle is the so-called lipid storage droplet (LD). Although ubiquitous, LDs share a simple structure composed of a hydrophobic core that harbors the storage lipids, which is shielded by a droplet-specific phospholipid monolayer to which proteins are attached. The current model of LD biogenesis involves an incorporation of the lipid core into the membrane leaflets of the endoplasmic reticulum (ER) followed by a subsequent budding-like maturation of a LD, which ultimately pinches off. Once released, LD volume can increase by localized lipogenesis or fusion of existing droplet. Storage lipids are re-mobilized enzymatically by lipase activity. Lipase regulation in the adipocyte is heavily studied and involves multiple components including catecholamine signaling, the LD-associated proteins Perilipin and comparative gene identification (CGI-58) and at least two lipases named hormone sensitive lipase (HSL) and adipocyte triglyceride lipase (ATGL). LD regulation outside of the adipocyte is poorly understood and only few components are known. However, there is an urgent need to learn more about ectopic fat depots as mislocalized storage of lipids, for example in the liver or muscle, is an eminent health problem associated with insulin resistance or the metabolic syndrome. We developed a laser-scanning cytometer assay to enable 1,536-well screening and combined the results of the small molecules screen with an RNAi database based on lipid storage.
Triacsin C (Sigma-Aldrich T-4540), an inhibitor of long-chain fatty acyl CoA synthetase that blocks synthesis of triglycerides, was used as a positive control for lipid under-storage. A total of 23 nL of compound solution of different concentrations were transferred to the assay plates using a Kalypsys pin tool equipped with a 1,536-pin array containing 10-nL slotted pins (FP1S10, 0.457-mm diameter, 50.8 mm long; V&P Scientific). One microliter of oleic acid (400 uM) was added, and the plate was lidded with stainless steel rubber gasket lined lids containing pinholes. […] Fluorescence was detected by excitation of the fluorophores with a 488-nm laser on an Acumen Explorer (TTP Lab Tech). The total intensity in channel 2 (500-530 nm) reflected lipid droplet accumulation. Cells were detected using channel 3 (575-640 nm) with 5-um width and 100-um depth filters. The ratio of the number of objects in PMT channel 2 over the number of objects in PMT channel 3 was also calculated. Percent activity was computed relative to an internal control (100% inhibited lipid droplet deposition due to the presence of 20 uM Triacsin C), which was added to 32 wells/plate.
In general terms: In qHTS, concentration-response curves come from the screen itself.
For `CC(C)Nc1nc(NC(C)C)nc(SCC(N)=O)n1`, the “lipid storage change, negative = inhibition” value was -7.46% (inactive) and the cell number change is -10.2%.
As to `Cc1cccc(NC(=O)N2CCCC(CNC(=O)c3ccccc3Cl)C2)c1C` (stereo not given), the Potency was 20.6 µM (active) and the cell number change worked out at -15%.
`Cc1nc2nc[nH]n2c(=O)c1CCOC(=O)c1c(F)cccc1F`: the “lipid storage change, negative = inhibition” value was -26.8% (inactive) and the cell number change is -14%.
Turning to `COc1ccc(CC(=O)NCC2CCCN(Cc3ccccc3Cl)C2)cc1` (stereo not given), the “lipid storage change, negative = inhibition” value is 16.7% (inactive) and the cell number change is -2.61%.
With `OC[C@H]1O[C@@H](O[C@@H]2[C@@H](CO)O[C@@](O)(CO)[C@H]2O)[C@H](O)[C@@H](O)[C@H]1O`, the “lipid storage change, negative = inhibition” value is -21% (inactive).
Regarding `COC(=O)c1oc(-c2ccc(Cl)cc2)nc1C`, the outcome was inactive and the cell number change was -10.5%.
For `O=C(CSc1ccc(F)cc1)N1CCOCC1`, the “lipid storage change, negative = inhibition” value is -1.33% (inactive) and the cell number change was determined as 7.13%.
On to `COc1ccc(-c2[nH]ncc2CN(C)C(C)c2cccs2)c(F)c1` (stereo not given), for which the “lipid storage change, negative = inhibition” value was 2.81% (inactive) and the cell number change was 8.77%.
For `CCOc1ccc(NC(=NCc2ccc3c(c2)OCO3)SC2CC(=O)N(c3ccc(OCC)cc3)C2=O)cc1` (stereo not given), the “lipid storage change, negative = inhibition” value was -5.4% (inactive) and the cell number change amounted to 1.82%.
Take `Cc1nnnn1/C(=C\c1ccccc1)C(=O)OCC(=O)N1CC2(C)CC1CC(C)(C)C2` (stereo not given): the Potency was 1.84 µM (active) and the cell number change is -4.4%.
As to `O=C(NCC1COc2ccccc2O1)c1cccc(S(=O)(=O)N2CCOCC2)c1` (stereo not given), the “lipid storage change, negative = inhibition” value is -2.13% (inactive) and the cell number change turned out to be -18%.
Take `COc1ccc(OC)c(NC(=O)c2cc(-c3c(C)cc(C)cc3O)n[nH]2)c1`: the Potency is 0.206 µM (active) and the cell number change is 13.7%.
`O=C(Nc1cccc(C(F)(F)F)c1)c1cccnc1N1CCN(CCO)CC1`: the compound was classed as inactive.
With `O=C(Nc1ccccc1C(=O)NCCCN1CCOCC1)c1ccc(Cl)cc1`, the “lipid storage change, negative = inhibition” value is -5.38% (inactive) and the cell number change came out at 1.08%.
On to `COc1ccc(CC(=O)NNC(=O)COc2ccc(Br)cc2C)cc1OC`, for which the “lipid storage change, negative = inhibition” value was 14.4% (inactive) and the cell number change came to 1.07%.
As to `Cc1ccc(NC(=O)c2sc3nc(N4CCOCC4)c4c(c3c2N)CC(C)(C)OC4)cc1`, the “lipid storage change, negative = inhibition” value is 27.3% (inactive).
With `CC(OC(=O)CCCc1nc2ccccc2s1)C(N)=O` (stereo not given), the Potency was 23.1 µM (active) and the cell number change was determined as 18.5%.
As for `COc1ccc(NC(=O)CN2C(=O)CC(C)S(=O)(=O)c3ccccc32)cc1` (stereo not given), the compound was classed as inactive and the cell number change came to 4.2%.
For `CCOC(=O)c1cc(-c2ccccc2)n(Cc2cc(CC)no2)n1`, the Potency was 18.4 µM (active) and the cell number change is -3.23%.
With `CCCC(=O)CN1C(=O)C2(OCCO2)c2ccccc21`, the “lipid storage change, negative = inhibition” value was 16.7% (inactive) and the cell number change is -15.8%.
Consider `Cc1nc2nc[nH]n2c(=O)c1CCOC(=O)c1ccccc1F`, for which the “lipid storage change, negative = inhibition” value was -6.55% (inactive) and the cell number change is -14.3%.
For `COc1ccc(CCNC(=O)C2CC=CCC2C(=O)O)cc1` (stereo not given), the “lipid storage change, negative = inhibition” value was 6.12% (inactive) and the cell number change is 23.9%.
As to `Cc1nc2c(sc3nc(N4CCOCC4)c4c(c32)CC(C)(C)OC4)c(-c2ccccc2)c1C(=O)O`, the “lipid storage change, negative = inhibition” value was 2.47% (inactive) and the cell number change worked out at 21%.
Take `COC(=O)c1cccc(NC(=O)C(C)(C)C)c1`: the compound was classed as inactive and the cell number change is -0.276%.

The values are drawn from PubChem BioAssay AID2685 (National Center for Advancing Translational Sciences (NCATS), 2010).
